Data published in PubChem BioAssay (NCATS).
Inconclusive results are not listed. Entries that show only a call come without a potency. The source made the active and inactive calls. Calls come from the whole dose curve; as a rule, active = well fitted inhibition curve with a large enough effect; inconclusive = small, poorly fitted or top-dose-only effect; inactive = flat fitted curve, though single readings scatter.

The compounds below were run against Calcium and integrin-binding protein 1 (Homo sapiens) (UniProt Q99828) (assay: Primary qHTS for Identification of Calcium Integrin Binding Protein 1 (CIB1) Competitor (AID 1508620;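 note: GST tagged CIB1 binding a fluorescein labelled alphaIIb integrin peptide tracer; top concentration of the series differs between compounds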)). Settings: CIB1-GST / FITC-alphaIIb peptide fluorescence polarization; series mostly up to 114 µM.
Chain of Calcium and integrin-binding protein 1 (Homo sapiens) (Q99828 whole entry, looked up): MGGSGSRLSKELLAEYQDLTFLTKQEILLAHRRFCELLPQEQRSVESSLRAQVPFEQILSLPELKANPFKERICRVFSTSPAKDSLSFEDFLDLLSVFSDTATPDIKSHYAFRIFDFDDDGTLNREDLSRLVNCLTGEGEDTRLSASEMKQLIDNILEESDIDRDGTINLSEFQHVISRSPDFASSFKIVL
How it was run: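 Fluorescence polarization competition: CIB1-GST (1 uM final) preincubated with compound 15 min at room temperature, then FITC-labeled alphaIIb peptide (100 nM final) added for another 15 min. Polarization read at Ex 480/Em 540.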
`COc1c(C(O)CC(C)C)ccc2c1C(=O)OCc1cc(C)cc(O)c1O2` (stereo not given) was tested, and the Potency was “inactive”. `O=C(Nc1ccccc1Cl)c1cnc2ccc(C3CCNCC3)cn12` was tested, and the Potency was “inactive”. With `O=C(O)c1ccc(S(=O)(=O)N(Cc2ccc(OC(F)(F)F)cc2)c2ncc(C(F)(F)F)cc2Cl)cc1` the Potency was “inactive”. In the case of `COc1ccccc1-c1ccc(-c2cn(C(=O)N3CCCCC3Cc3ccccc3)nn2)cc1` (stereo not given), the Potency is reported as “inactive”. In the case of `CCC(CC)(NC(=O)C(C)C)C(=O)N[C@@H](CCCN=C(N)N)C(=O)NC1(C(=O)NC(c2ccc(F)cc2)c2ccc(F)cc2)CCCC1`, the Potency is reported as “inactive”. In the case of `CC(=O)O[C@H]1CC(C)(C)CC2[C@]13CO[C@@]21CCC2[C@@]4(C)CC[C@H](O[C@@H]5OC[C@H](O[C@@H]6O[C@H](CO)[C@@H](O)[C@H](O)[C@H]6O[C@@H]6OC[C@@H](O[C@@H]7O[C@H](CO)[C@@H](O)[C@H](O)[C@H]7O)[C@H](O)[C@H]6O)[C@H](O)[C@H]5O[C@@H]5O[C@H](CO)[C@@H](O)[C@H](O)[C@H]5O)[C@@](C)(CO)C4CC[C@@]2(C)[C@]1(C)C[C@H]3O` (stereo not given in full), the activity change, negative = inhibition is reported as 3.35% [at 12.4 µM] (inactive). For `COc1ccc(Oc2c(Cl)cnn(-c3cc(C)cc(C)c3)c2=O)cc1`, the Potency was “inactive”. `CC(C)S(=O)(=O)NC[C@@H]1CC(c2ccc(N3CCCC3)c(F)c2)=NO1` was tested, and the Potency was “inactive”. For `CN(C)CCN(Cc1ccccc1)C(=O)c1cc(-c2ccc(F)cc2)n2nc(C(C)(C)C)cc2n1`, the Potency was “inactive”. `N#Cc1ccc(COc2ccc(-c3cccc4nc(NC(=O)C5CC5)nn34)cc2)cn1` was tested, and the Potency was “inactive”.
